# Assay outcomes (PubChem)
# Only some compounds are listed: those with a hit (about 3.4% of all), similar ones and a draw of the others.
# PAFAH1B2 FP inh: PAFAH1B2 (human) inhibition; inhibition, % at 3.39 µM; actives 1.2% (n = 340,000); recombinant PAFAH1B2, FP-rhodamine activity probe, fluorescence polarization;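 active means inhibition above the mean of all tested compounds plus 3 SD, cut at about 24% in these data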;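 further: 0% = enzyme with DMSO and 100% = wells lacking PAFAH1B2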
# PP1 counter: blocks human PP1-alpha phosphatase, a PP5 counter-screen; purified PP1alpha, OMFP fluorescence; actives 0.9% (n = 320,000); inhibition, % at 6.7 µM; AID 2235;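 active means inhibition above the mean inhibition of all tested compounds plus 3 SD, computed separately for each screening campaign, cut at about 15% in these data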
# Target sequence (P62136 whole entry, looked up): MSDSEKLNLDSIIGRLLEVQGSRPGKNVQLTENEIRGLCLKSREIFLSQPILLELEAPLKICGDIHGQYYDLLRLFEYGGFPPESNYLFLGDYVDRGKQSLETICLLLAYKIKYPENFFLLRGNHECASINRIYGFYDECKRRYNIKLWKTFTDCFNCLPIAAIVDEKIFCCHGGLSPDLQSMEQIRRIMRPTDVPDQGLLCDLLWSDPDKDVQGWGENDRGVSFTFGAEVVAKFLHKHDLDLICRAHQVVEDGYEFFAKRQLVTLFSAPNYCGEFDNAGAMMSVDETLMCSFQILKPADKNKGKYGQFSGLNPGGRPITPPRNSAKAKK
# pPAFAH FP inh: inhibitors of human plasma PAF acetylhydrolase (pPAFAH). Q13093. actives 1.5% (n = 330,000). inhibition, % at 3.39 µM. recombinant pPAFAH, FP-rhodamine probe fluorescence polarization;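 active means inhibition above the mean inhibition across the screen plus 3 SD, cut at about 25% in these data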;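 further: inhibitors block binding of the rhodamine activity-based probe so polarization drops; 0% = enzyme with DMSO and 100% = wells lacking pPAFAH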
# PP5 inh: inhibitors of human protein phosphatase 5 (PP5); inhibition, % at 6.7 µM; actives 0.18% (n = 320,000); P53041; purified PP5c, OMFP substrate fluorescence;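 active means inhibition above the campaign's mean inhibition across all tested compounds plus 3 SD, cut at about 9.5% in these data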;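 further: 0% = DMSO only and 100% = 100 µM cantharidin control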
# PAFAH1B3 inh: PAFAH1B3 (human) inhibition. inhibition, % at 3.39 µM. AID 492972. recombinant PAFAH1B3, FP-rhodamine probe, fluorescence polarization. actives 0.28% (n = 340,000);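 active means inhibition above the screen-wide average of all tested compounds plus 3 SD, cut at about 25% in these data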;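 further: 0% = enzyme with DMSO only and 100% = wells lacking PAFAH1B3 protein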
# PAFAH2 FP inh: inhibitors of human PAFAH2. Q99487. recombinant PAFAH2, FP-rhodamine activity probe, fluorescence polarization. inhibition, % at 3.39 µM. actives 0.99% (n = 340,000). AID 492956;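 active means inhibition above the mean over all tested compounds plus 3 SD, cut at about 30% in these data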;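 further: inhibitors block probe labeling of enzyme so polarization drops; 0% = enzyme with DMSO and 100% = wells lacking PAFAH2 protein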
# PAFAH2 FP conf: PAFAH2 (human) inhibition, confirmed | recombinant PAFAH2, FP-rhodamine activity probe, fluorescence polarization | inhibition, % at 3.39 µM | actives 65% (n = 2,300) | shares compounds with PAFAH2 FP inh;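 active means mean inhibition over three repeats above a set limit taken from the earlier primary screen, cut at about 30% in these data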;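 further: inhibitor blocks binding of rhodamine activity probe so polarization falls; 0% = enzyme with DMSO and 100% = wells lacking PAFAH2 protein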
# * hit, by the source's call; . = no result shown.
SMILES,PAFAH1B2 FP inh,PP1 counter,pPAFAH FP inh,PP5 inh,PAFAH1B3 inh,PAFAH2 FP inh,PAFAH2 FP conf
O=[N+]([O-])c1ccc(CN2CCCCCC2)s1,5,-2,5,7,5,32*,11
CC1(C)CC(=NOC(=O)c2ccccc2)CC(C)(C)N1O,6,3,3,2,8,33*,32*
O=C(Nc1nccs1)c1cccc(N2C(=O)c3cccc4c([N+](=O)[O-])ccc(c34)C2=O)c1,13,1,-3,-2,24,1,.
COc1ccc(C(=O)N/N=C/c2cc3ccccc3[nH]c2=S)cc1,12,-1,10,-1,17,43*,29
COC(=O)[C@@H](Cc1ccccc1)NC(=O)[C@H]1CCC(=O)N1C(=O)OCc1ccccc1,1,3,4,0,5,41*,28
CC(=O)N1c2c(cc(Br)cc2S(=O)(=O)N2CCN(c3ccccn3)CC2)CC1C (stereo not drawn),1,-1,2,2,2,3,.
Cc1ccc(C(=O)O/N=C(\N)Cc2cccc3ccccc23)cc1,-2,1,10,3,-5,67*,74*
CCOc1cc(/C=C2/N=C(c3ccc4c(c3)OCO4)OC2=O)ccc1OC(C)=O,2,1,0,0,2,2,.
N#Cc1c(-c2ccccc2)nc(SCC(=O)Nc2ccccc2F)[nH]c1=O,4,3,-4,1,11,-7,.
O=C(NCN1CCN(c2ccccc2F)CC1)c1ccccc1,2,-3,6,-1,-1,-1,.
C[n+]1c2n(c3ccccc31)N=C(c1ccc(-c3ccccc3)cc1)CS2,5,5,-6,1,6,-2,.
NS(=O)(=O)c1cccc(NC(=O)COC(=O)c2ccccc2C(=O)c2ccccc2)c1,-3,-4,8,1,-4,54*,51*
COc1ccc(C(=O)OCc2ccc(C)cc2)cc1S(=O)(=O)N1CCOCC1,8,-3,4,4,1,12,.
Nc1ncccc1C(=O)OCC(=O)NC1CCCCCC1,5,-3,6,1,9,42*,25
C=CCOC(=O)c1cc(-c2ccc(/C=C3\C(=O)NC(=O)C(C#N)=C3C)o2)ccc1Cl,12,.,.,.,11,42*,19
Cc1cc(=O)[nH]c(SCc2cccc3ccccc23)n1,4,-1,0,1,8,35*,25
O/N=C/c1ccccc1Oc1ccc(Cl)cc1,5,-2,0,4,5,-8,.
N/C(Cc1ccc(Cl)cc1Cl)=N\OC(=O)c1ccccc1,5,-3,2,0,5,78*,78*
CCOC(=O)c1c(CC(C)C)csc1NC(=O)COC(=O)C1=NNC(=O)CC1,5,-2,2,-2,5,-3,.
N/C(Cc1ccc(Cl)cc1)=N\OC(=O)c1ccc2ccccc2c1,1,0,20,2,-4,36*,30*
CCCCCCCCCCC[C@@H](C[C@@H]1OC(=O)[C@H]1CCCCCC)OC(=O)[C@H](CC(C)C)NC=O,10,-2,93*,2,3,80*,79*
OCCNc1nc(Nc2ccccc2Oc2ccccc2)nc(N2CCCC2)n1,7,0,9,2,13,-2,.
O=C(OCCN1CCCCC1)c1cccc(F)c1,3,0,2,1,8,-4,.
COc1ncccc1C(=O)N1CCCC(N2CCN(c3ccc(F)cc3)CC2)C1 (stereo not drawn),-10,3,1,-6,-4,-3,.
Cc1cc(C(=O)OCC(=O)NCCN2C(=O)CSC2=O)ccc1[N+](=O)[O-],6,.,6,.,14,3,.
CCOC(=O)c1nnn(CC(=O)Nc2cccc(Cl)c2C)c1C(=O)OCC,1,-4,3,-1,-6,-4,.
O=[N+]([O-])c1ccc(NN=Cc2ccccc2)nc1,3,.,.,.,12,9,.
